“And” between values parts separate entries of the source, which are not always exact repeats. Identical values can stand only once. Records with an inconclusive call do not appear. For part of these data: Potency and affinity values are given separately. The source made the active and inactive calls. Unless noted, no stated cut-off is given here; in the data, active means parasite load remaining mostly below about 12% (no sharp cut-off); inactive means mostly above about 10%.
Key:
[1] = polyglutamine-triggered caspase-3 activation inhibitors, cell-based (AID 1583); conditions: polyglutamine-induced caspase-3 activation, cell assay; stronger effect = higher value;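 tested at 10 µM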
[2] = suppressors of polyQ aggregation in yeast, 75Q-TubU reporter (AID 1593); conditions: Yeast 75Q polyglutamine aggregation reporter
[3] = rescue of polyQ-huntingtin neuronal dysfunction in worms, whole organism, C. elegans mechanosensory neurons, N-terminal huntingtin (AID 1599); conditions: touch response, stronger effect = higher value
[4] = inhibitors of mitochondrial cytochrome c release, biochemical, purified mitochondria (AID 1603); conditions: stronger effect = lower value;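 further: mouse liver mitochondria challenged with calcium chloride; signal normalized to the plate average as 100%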
[5] = inhibitors of polyQ protein aggregation (AID 1604); conditions: polyglutamine-induced protein aggregation inhibition assay; stronger effect = higher value; tested at 2.5 µM
[6] = enhancers of glutamate uptake in motor neurons, MN-1 cell line (AID 1612); conditions: MN-1 motor neuron cells, stronger effect = higher value;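 further: tested at 1 µM final; 0% = mean of DMSO vehicle wells on each plate; positive means more glutamate uptake than control and negative means less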
[7] = reducers of polyQ inclusions in PC12 cells, cell-based, NGF-treated PC12, GFPQ80 (AID 1614); conditions: PC12 NGF-treated GFP-polyQ80 inclusion reduction;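 further: lower means fewer inclusions and 0 means no inclusions at all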
[8] = suppressors of polyglutamine aggregation in yeast, 75Q-TubH (AID 1616); conditions: S. cerevisiae 75Q-TubH polyglutamine aggregation suppression; stronger effect = higher value
[9] = liver-stage malaria parasite growth inhibition, primary screen, cell-based, HepG2, luciferase luminescence, HepG2 viability (AID 624349);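 further: 100% = mean of DMSO negative control wells on the same plate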; conditions: P. berghei liver stage in HepG2, luciferase luminescence, concentration not given here; parasite load remaining: stronger effect = lower value; viability: measured here: HepG2 viability without parasites
[10] = differential killing of epithelial or mesenchymal cells, primary screen, imaging, PC-3E GFP, TEM4-18 mCherry, co-culture (AID 1345086;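 active means compounds killing one labelled cell type while sparing the other, by normalised counts and ratio limits, not self-fluorescent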;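 on all read-outs here: cells exposed to compound for 72 h before imaging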;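 on red/green cell ratio (normalised): normalised mesenchymal count divided by normalised epithelial count so high means epithelial killing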); conditions: imaging cell counts, at 1 µM; for red/green cell ratio (normalised): actives lie on both sides, counts scaled to control wells, 1 = unselective
[11] = sensitizers of A549 cells to miR-34 induction, primary screen, imaging, A549 dox-inducible miR-34, nuclei and caspase counts (AID 1347080;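 active means compounds whose cell count with miR-34 switched on is under 0.7 times the count with it off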); conditions: A549 miR-34 inducible, Hoechst nuclei count, 48 h
[12] = target: Mitogen-activated protein kinase 7 (Homo sapiens) (UniProt Q13164); assay: ERK5 transactivation activators in reporter cells, primary screen, cell-based, HTS (AID 1508626;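 active means luciferase signal above three times the same-plate solvent-only control wells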;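 further: luciferase driven by Gal4-ERK5 fusion binding five Gal4 sites before minimal TATA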); conditions: HeLa Gal4-ERK5 transactivation, 18 h, at 5 µM, stronger effect = higher value
[13] = target: NAD(+) hydrolase SARM1 (Homo sapiens) (UniProt Q6SZW1); assay: SARM1 TIR NADase inhibitors, cell lysate, NAD-Glo luminescence (AID 1508614;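 active means compound whose remaining NAD level is above about 45 nM, limit read from the data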); conditions: SAM-TIR HEK293T lysate NADase, at 1 µM, stronger effect = higher value
[14] = protection against mutant huntingtin cytotoxicity, PC12 cells, LDH release (AID 1610); conditions: PC12 mutant huntingtin toxicity, final LDH at 4 uM, stronger effect = lower value
[15] = measured here: epithelial PC-3E GFP cell survival
[16] = measured here: mesenchymal TEM4-18 mCherry cell survival
[17] = stronger effect = lower value, cell number ratio, induced over uninduced
[18] = measured here: relative caspase fold change +Dox/-Dox
[19] = measured here: total cells with miR-34 induction, stronger effect = lower value
[20] = measured here: total cells without miR-34 induction

Chain of NAD(+) hydrolase SARM1 (Homo sapiens) (Q6SZW1 whole entry, looked up): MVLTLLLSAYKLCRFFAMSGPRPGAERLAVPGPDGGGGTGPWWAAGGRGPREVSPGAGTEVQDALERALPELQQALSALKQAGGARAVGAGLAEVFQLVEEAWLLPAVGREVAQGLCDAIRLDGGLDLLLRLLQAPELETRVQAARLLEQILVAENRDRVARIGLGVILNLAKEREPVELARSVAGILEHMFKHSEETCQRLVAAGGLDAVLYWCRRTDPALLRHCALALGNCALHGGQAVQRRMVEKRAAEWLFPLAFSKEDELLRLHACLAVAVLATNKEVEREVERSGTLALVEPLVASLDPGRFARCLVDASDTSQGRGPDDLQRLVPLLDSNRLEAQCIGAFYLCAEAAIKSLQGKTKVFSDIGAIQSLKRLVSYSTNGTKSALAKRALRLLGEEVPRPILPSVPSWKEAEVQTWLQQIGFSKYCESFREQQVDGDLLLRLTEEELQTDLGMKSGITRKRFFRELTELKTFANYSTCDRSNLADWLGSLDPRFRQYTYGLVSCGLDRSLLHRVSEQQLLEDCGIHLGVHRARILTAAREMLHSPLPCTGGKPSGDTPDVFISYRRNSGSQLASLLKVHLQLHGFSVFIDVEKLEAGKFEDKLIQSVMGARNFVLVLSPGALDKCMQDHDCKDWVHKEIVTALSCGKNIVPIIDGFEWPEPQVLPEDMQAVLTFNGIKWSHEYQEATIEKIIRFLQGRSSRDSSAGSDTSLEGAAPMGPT
Chain of Mitogen-activated protein kinase 7 (Homo sapiens) (Q13164 whole entry, looked up, the tested form may be a part): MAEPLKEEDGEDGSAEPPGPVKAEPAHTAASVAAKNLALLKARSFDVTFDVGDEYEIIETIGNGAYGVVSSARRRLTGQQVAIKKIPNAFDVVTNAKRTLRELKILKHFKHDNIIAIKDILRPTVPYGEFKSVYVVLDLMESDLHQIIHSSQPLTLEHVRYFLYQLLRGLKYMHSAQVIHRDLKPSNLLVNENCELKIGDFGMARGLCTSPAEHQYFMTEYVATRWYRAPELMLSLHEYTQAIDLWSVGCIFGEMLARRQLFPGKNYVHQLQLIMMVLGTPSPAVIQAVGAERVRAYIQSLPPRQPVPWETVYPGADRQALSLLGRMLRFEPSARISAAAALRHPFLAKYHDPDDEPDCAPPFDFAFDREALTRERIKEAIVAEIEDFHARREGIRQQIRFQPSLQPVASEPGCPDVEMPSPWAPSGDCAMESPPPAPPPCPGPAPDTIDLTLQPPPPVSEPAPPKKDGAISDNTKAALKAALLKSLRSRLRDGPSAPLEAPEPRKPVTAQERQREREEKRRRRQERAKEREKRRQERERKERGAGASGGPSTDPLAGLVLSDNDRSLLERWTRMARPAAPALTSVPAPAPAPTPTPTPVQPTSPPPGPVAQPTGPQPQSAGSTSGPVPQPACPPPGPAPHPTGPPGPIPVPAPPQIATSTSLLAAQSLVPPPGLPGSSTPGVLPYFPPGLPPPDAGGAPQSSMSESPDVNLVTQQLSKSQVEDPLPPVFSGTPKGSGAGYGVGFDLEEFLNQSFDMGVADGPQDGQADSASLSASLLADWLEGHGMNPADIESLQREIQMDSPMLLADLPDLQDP

## Cc1c(C)c2c(c(C)c1O)CCC(C)(CCCC(C)CCCC(C)CCCC(C)C)O2 (stereo unspecified)
[1]
  inhibition: 25.1%
[2]
  score: -0.94
[3]
  rescue above control: -0.91
[4]
  cytochrome c release ratio: 1.24
[5]
  inhibition of aggregation: 78.9%
[6]
  glutamate uptake change: -4.89%
[7]
  inclusion score: 2
[8]
  aggregation suppression score: 0.219
[9]
  parasite load remaining: 67.5% (inactive)
  viability: 90.7%
[10]
  red/green cell ratio (normalised): 1.01 (inactive)
[10]; [15]
  normalised cell number: 0.82
[10]; [16]
  normalised cell number: 0.83
[11]; [17]
  fold change: 0.899 (inactive)
[11]; [18]
  fold change: 1.09
[11]; [19]
  cell count: 10700
[11]; [20]
  cell count: 11900
[12]
  luciferase signal: 44 AU (inactive)

## C[C@H](CCC(=O)O)[C@H]1CCC2C3C(=O)CC4CC(=O)CC[C@]4(C)C3CC(=O)[C@@]21C (stereo partly specified)
[1]
  inhibition: 12.1%
[2]
  score: 1.59
[3]
  rescue above control: -5.38
[4]
  cytochrome c release ratio: 1.29
[5]
  inhibition of aggregation: 91.6%
[6]
  glutamate uptake change: 7.41%
[7]
  inclusion score: 2
[8]
  aggregation suppression score: 1.06
[9]
  parasite load remaining: 101% (inactive) and 58% (inactive)
  viability: 69.6% and 86.9%
[10]
  red/green cell ratio (normalised): 1.22 (inactive)
[10]; [15]
  normalised cell number: 1.21
[10]; [16]
  normalised cell number: 1.47
[11]; [17]
  fold change: 0.851 (inactive)
[11]; [18]
  fold change: 1.32
[11]; [19]
  cell count: 10500
[11]; [20]
  cell count: 12400

## C[C@@H]1O[C@@H](OC[C@H]2OC(Oc3c(-c4ccc(O)c(O)c4)oc4cc(O)cc(O)c4c3=O)[C@H](O)[C@@H](O)[C@@H]2O)[C@H](O)[C@H](O)[C@H]1O (stereo partly specified)
[9]
  parasite load remaining: 80% (inactive)
  viability: 104%
[10]
  red/green cell ratio (normalised): 1.05 (inactive)
[10]; [15]
  normalised cell number: 0.95
[10]; [16]
  normalised cell number: 0.99
[11]; [17]
  fold change: 0.911 (inactive)
[11]; [18]
  fold change: 2.84
[11]; [19]
  cell count: 11500
[11]; [20]
  cell count: 12600
[12]
  luciferase signal: 56 AU (inactive)

## O=C(CNC(=O)c1ccc(Cl)cc1)NO
[9]
  parasite load remaining: 45.5% (inactive)
  viability: 106%
[10]
  red/green cell ratio (normalised): 0.95 (inactive)
[10]; [15]
  normalised cell number: 1.13
[10]; [16]
  normalised cell number: 1.08
[11]; [17]
  fold change: 0.961 (inactive)
[11]; [18]
  fold change: 3.28
[11]; [19]
  cell count: 12100
[11]; [20]
  cell count: 12600
[13]
  remaining NAD: 10 nM (inactive)
[12]
  luciferase signal: 60 AU (inactive)

## OC[C@H]1O[C@H](O[C@]2(CCl)O[C@H](CCl)[C@@H](O)[C@@H]2O)[C@H](O)[C@@H](O)[C@H]1Cl
[9]
  parasite load remaining: 60.8% (inactive)
  viability: 98.6%
[10]
  red/green cell ratio (normalised): 0.96 (inactive)
[10]; [15]
  normalised cell number: 1.1
[10]; [16]
  normalised cell number: 1.05
[11]; [17]
  fold change: 0.909 (inactive)
[11]; [18]
  fold change: 4.93
[11]; [19]
  cell count: 12300
[11]; [20]
  cell count: 13500
[13]
  remaining NAD: 10 nM (inactive)
[12]
  luciferase signal: 68 AU (inactive)

## CN[C@@H]1[C@H](OC2[C@H](O[C@H]3[C@H](O)[C@@H](O)[C@H](N=C(N)N)[C@@H](O)[C@@H]3N=C(N)N)O[C@@H](C)[C@]2(O)C=O)O[C@@H](CO)[C@H](O)[C@H]1O (stereo partly specified)
[1]
  inhibition: 11%
[2]
  score: 1.53
[3]
  rescue above control: 0.21
[4]
  cytochrome c release ratio: 1.12
[5]
  inhibition of aggregation: 65.1%
[14]
  normalised LDH release: 0.965
[6]
  glutamate uptake change: 10.8%
[7]
  inclusion score: 1.5
[8]
  aggregation suppression score: 1.33
[9]
  parasite load remaining: 83% (inactive) and 43.9% (inactive)
  viability: 71.2% and 98.6%
[10]
  red/green cell ratio (normalised): 1.2 (inactive)
[10]; [15]
  normalised cell number: 1.02
[10]; [16]
  normalised cell number: 1.22
[11]; [17]
  fold change: 0.885 (inactive)
[11]; [18]
  fold change: 2.64
[11]; [19]
  cell count: 11600
[11]; [20]
  cell count: 13100

## FC(F)(F)C(Cl)Br (stereo unspecified)
[9]
  parasite load remaining: 24% (inactive)
  viability: 94.8%
[10]
  red/green cell ratio (normalised): 0.84 (inactive)
[10]; [15]
  normalised cell number: 1.13
[10]; [16]
  normalised cell number: 0.95
[11]; [17]
  fold change: 0.974 (inactive)
[11]; [18]
  fold change: 2.12
[11]; [19]
  cell count: 12500
[11]; [20]
  cell count: 12900
[13]
  remaining NAD: 10 nM (inactive)
[12]
  luciferase signal: 40 AU (inactive)

Source: PubChem BioAssay
